PNC assembly inh – perinucleolar compartment assembly inhibition. PC3M PTB-GFP, PNC prevalence imaging, 16 h; active compounds read low. activity change (PNC), negative = inhibition, % at 10 µM. 140,000 compounds, 3.1% hits. AID 2417;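 active = readout at or below -70, meaning at least 70% loss of cells showing the perinucleolar compartment, a nuclear body marking cancer cells; inconclusive = readout between -30 and a set limit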
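Read-out is percentage of cells bearing a perinucleolar compartment, from automated 20x imaging of fixed, Hoechst-stained PC3M PTB-GFP cells. Cells were seeded 4 h, then exposed 16 h to compound (23 nl of library stock) in duplicate plates.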
ALOX15B inhib – inhibitors of human 15-lipoxygenase 2 (ALOX15B). Potency, µM (highest dose often 57.1 µM), usual class: inhibitors. 110,000 compounds, 0.56% hits. purified 15hLO-2, xylenol orange hydroperoxide absorbance. AID 881. O15296; note: nearly all actives have a fitted effect of over 60% in size
Target sequence (O15296 whole entry, looked up): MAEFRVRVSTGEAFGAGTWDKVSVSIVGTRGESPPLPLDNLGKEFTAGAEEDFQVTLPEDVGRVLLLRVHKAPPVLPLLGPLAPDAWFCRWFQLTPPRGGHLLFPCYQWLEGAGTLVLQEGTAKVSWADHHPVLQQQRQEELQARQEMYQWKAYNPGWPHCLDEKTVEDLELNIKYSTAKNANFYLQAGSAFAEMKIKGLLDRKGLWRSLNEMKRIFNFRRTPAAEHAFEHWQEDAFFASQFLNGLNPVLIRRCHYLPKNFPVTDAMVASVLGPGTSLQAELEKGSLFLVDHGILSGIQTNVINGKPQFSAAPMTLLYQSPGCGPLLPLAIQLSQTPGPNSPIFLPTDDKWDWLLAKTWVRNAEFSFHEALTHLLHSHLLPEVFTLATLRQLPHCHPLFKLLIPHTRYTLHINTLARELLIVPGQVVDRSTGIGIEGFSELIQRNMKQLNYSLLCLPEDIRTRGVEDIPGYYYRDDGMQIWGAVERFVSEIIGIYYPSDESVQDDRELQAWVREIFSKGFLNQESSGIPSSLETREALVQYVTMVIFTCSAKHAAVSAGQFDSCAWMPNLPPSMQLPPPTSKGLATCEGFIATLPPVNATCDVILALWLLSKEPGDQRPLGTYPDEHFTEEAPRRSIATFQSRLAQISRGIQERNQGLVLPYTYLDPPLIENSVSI
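Screening format was qHTS against 50 nM purified 15hLO-2 in Hepes pH 7.5 with detergent. Activity follows hydroperoxide formation from 45 uM arachidonic acid, measured as 573:405 nm absorbance ratio of the ferric-xylenol orange complex.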
ALOX12 inhib – inhibitors of human 12-lipoxygenase (ALOX12) | AID 1452 | 150,000 compounds, 0.12% hits | Potency, µM (doses to about 57.1 µM), actives largely listed as inhibitors | P18054 | purified 12-hLO, xylenol orange hydroperoxide absorbance; note: nearly all actives have a fitted effect of over 55% in size
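150 nM 12hLO, 25 mM Hepes pH 7.0 + 0.01% Triton X-100; cpd preinc 15 min RT; 40 uM arachidonic acid, 30 min RT; Fe-XO 30 min; A573/A405 ratio as read-out.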
A number is an active result; – = inactive; ? = inconclusive; · = no result given; [ ] = remark or other dose. Only some compounds are listed: those with a hit (about 3.2% of all), similar ones and a draw of the others. Unless noted, calls come from the whole dose curve; as a rule, active = well fitted curve in the direction sought with a large enough effect; inconclusive = small, poorly fitted or top-dose-only effect, or another doubt; inactive = no such curve, though single readings can be large; an effect the other way counts as inactive or inconclusive.

SMILES | PNC assembly inh | ALOX15B inhib | ALOX12 inhib
O=S(=O)(c1ccc2ccccc2c1)N1CCC(c2nc(-c3ccncc3)no2)CC1 | -100.0 | · | –
COCCn1c(SCC(=O)N2CCCCC2)nc2cccnc21 | -83 | – | –
C=CCOc1ccc2cccc(/C=N/NC(=O)c3cc4cc([N+](=O)[O-])ccc4s3)c2c1 | ? | 10µM | –
Cc1cccc(-n2c(SCC(=O)Nc3nnc(C)s3)nnc2-c2ccoc2C)c1 | – | – | –
COC(=O)CSC1=NS(=O)(=O)c2ccccc21 | ? | ? | –
CCOP(=O)(OCC)C(NC(=O)Nc1cccc(Cl)c1)C(N)=O (stereo unspecified) | – | · | –
Cc1cc(=S)[nH]c2ccccc12 | – | ? | –
COc1ccc(CCNC(=O)CN2CCN(c3cccc(Cl)c3)CC2)cc1OC | -91 | – | –
COc1cc(S(=O)(=O)N2CCC(c3nc4ccccc4s3)CC2)ccc1S(=O)(=O)NC1CCCC1 | -100.0 | · | –
Cc1ccc(S(=O)(=O)NNC(=O)c2sc3nc(C)cc(C)c3c2-n2cccc2)cc1 | -90 | –[11.4 µM] | –
CCOC(=O)c1oc2ccccc2c1CN1CCN(c2ccccc2)CC1 | ? | – | –
N#CCCn1c(=O)c(-c2cccs2)nc2cnc(Oc3ccccc3)nc21 | · | – | –
O=C(C[n+]1ccc(-c2nnc3n2CCC3)cc1)c1ccc(Cl)c(Cl)c1 | – | · | –
COCn1c(-c2ccc(OC)cc2)nc2ccccc21 | – | · | –
O=C(Nc1ccc2c(c1)OCCO2)C1CCN(C(=O)c2ccc(Br)cc2)CC1 | – | – | –
CCCCc1nc2c(c3c1C[C@H](C)OC3)CN(S(=O)(=O)c1ccc(Cl)c3nonc13)CC2 | · | · | –[11.4 µM]
O=C(CCCOc1ccccc1)NC1CCCc2ccccc21 (stereo unspecified) | – | · | –
CN1CCCN([C@@H](c2ccccc2)c2ccc(Cl)cc2)CC1 | · | – | –
COc1cc2c(Cc3c4c5c(cc(OC)c(OC)c5c5c(OC)c(OC)ccc35)CCN4C)c3c4c(cc(OC)c(OC)c4c2cc1OC)CCN3C | · | – | –
COc1ccc(-n2c(=O)c(-c3ccc(Cl)cc3)nc3cncnc32)cc1 | · | – | –
CCCC(=O)Nc1ccc(NC(=O)C2CC2)cn1 | – | – | –
CCCCC[C@H](O)/C=C/C=C\C/C=C\CCCCC(=O)O | · | · | –
Clc1cc(Cl)cc(C2=N[C@@H](Cc3ccccc3)CO2)c1 | · | –[0.0915 µM] | –[0.00818 µM]
O=C(c1ccco1)N1CCC2(CC1)CN(Cc1cc(C(F)(F)F)cc(C(F)(F)F)c1)C2 | · | – | –
C=CCN1C(c2ccccc2)=CS/C1=C(/C#N)c1nnc(N2CCOCC2)n1-c1ccccc1 | – | · | –
SMILES | PNC assembly inh | ALOX15B inhib | ALOX12 inhib
CC(Sc1nc(N2CCCCC2)c2c(c1C#N)CCCC2)C(=O)O (stereo unspecified) | -117 | – | –
c1ccc(Cn2nc(-c3ccccc3)nc2-c2ccccc2)cc1 | – | · | –
O=C(Cn1cnc2sc(-c3ccccc3)cc2c1=O)NCc1ccccc1 | – | – | –
CC(=O)c1cccc(NC(=O)N2CCc3ccccc3C2)c1 | – | – | –
CCCC(=O)Nc1cccc(-c2nc3cc(C)c(C)cc3o2)c1 | – | – | –
Cc1ccc(N2C(=O)C3C4C=CC(CNC(=S)Nc5cccc(Cl)c5)(O4)C3C2=O)cc1 (stereo unspecified) | – | · | –
NCCc1nnc(SCc2c(F)cccc2Cl)o1 | -103.2 | – | –
Cc1ccc(/C=c2\s/c(=C(/C#N)C(=O)N3CCCC3)n(Cc3ccco3)c2=O)s1 | -90 | ? | –
Cn1nc(CC(=O)Nc2ncc(Br)s2)c2ccccc2c1=O | -119 | · | –
CNC(=O)[C@@]1(C)C=C[C@@H](Cc2ccccc2)N1C(=O)OC | -95.8 | – | –
O=C(COC(=O)C12CC3CC(CC(C3)C1)C2)Nc1ccc([N+](=O)[O-])cc1Cl | – | · | –
O=C(Nc1ccc(NC(=O)C2CC2)nc1)c1cccs1 | -107 | – | –
CC(C)c1ccc(/C=N/NC(=O)c2c(Cl)cnn2C)cc1 | – | · | –
CCC1OC(=O)C(C)[C@@H](O[C@H]2C[C@@](C)(OC)C(O)C(C)O2)C(C)[C@@H](O[C@@H]2OC(C)CC(N(C)C)C2O)[C@@](C)(O)CC(C)C2NC(COCCOC)O[C@H](C2C)[C@@]1(C)O (stereo partly specified) | · | – | –
CCC(CO)NC(=O)c1cccc(S(=O)(=O)N2c3ccccc3CC2C)c1 (stereo unspecified) | – | – | –
NS(=O)(=O)c1ccc(NC(=O)c2ccccc2C(=O)N2CCCCC2)cc1 | – | – | –
O=C1OCCC1Sc1nnc(-c2ccco2)o1 (stereo unspecified) | -100 | · | –

Screening data as filed in PubChem BioAssay.
